These results are taken from PubChem BioAssay AID463173 (ICCB-Longwood Screening Facility, Harvard Medical School, 2010).

Among all 52,000 compounds or so, about 1,700 (3.3%) were called active. What follows is part of a selection rich in actives, with near analogues and random picks from the rest. Values without a mark were called inactive. Cut-off read from the data, not from the text of the source: active = survival mostly below about 52% (no sharp cut-off); inactive = mostly above about 56%.

The subject of the assay is Wild type. Description: growth inhibition of S. aureus wild type versus tarO mutant, primary screen, teichoic acid synthesis inhibitors, RN4220, OD600 (AID 463173). As to conditions: S. aureus RN4220 wild type/DeltatarO growth, OD600, 18 h, hits give low values, screened at 18.75 µg/mL (by protocol).
As for `Cc1ccc(C)c(N2CCN(C(=O)CSCc3ccccc3Cl)CC2)c1`, the survival was 82%.

In the case of `O=S1(=O)c2ccccc2N(Cc2ccc(Cl)cc2)c2ccccc21`, the survival is 129%. Next, `CC(C)CCNC(=O)CCC(=O)N1Cc2ccccc2Oc2ncccc21`: 65%; `CCOc1ccccc1N1CC(c2nc3ccccc3n2CCCCOc2ccccc2)CC1=O` (stereo not drawn): 73%.

For the compound `COc1ccc(S(=O)(=O)N(CC(=O)N2CCC(C)CC2)c2ccc(C)cc2)cc1`, the survival is 89%.

Consider `COc1ccc2c(c1)c1c(c(=O)n(-c3cccc(Cl)c3)c(=O)n1CC(=O)N1CCCC1)n2C`, for which the survival is 73%.

`COc1ccc(/C=C\C(=O)NC2CC(=O)N(c3ccccc3)C2)cc1OC` (stereo not drawn): the survival was 134%. Regarding `CCn1cc2nc(SCc3cccc(OC)c3)n(Cc3ccc(Cl)cc3)c(=O)c2n1`, the survival was 10% (active). `CCc1ccc(OCc2nc(-c3ccc(OC)c(OC)c3)no2)c(Br)c1`: the survival is 38%. Next, `CCCCNC(=O)c1[nH]c2ccccc2c1Sc1ccc(C)cc1`: 83%. Then `CC(=O)Nc1ccc(NC(=O)c2cc3sccc3n2Cc2ccc(Cl)cc2)cc1`, with 91%; and `CCCOc1ccc(CNC(=O)Cn2cc3c(n2)-c2c(oc(C(=O)N4CCOCC4)c2C)CC3)cc1`, with 96%; and `CCc1ccc(NC(=O)N(Cc2cn(CC)c3ccccc23)C2CCCCC2)cc1`, with 0% (active). Next, `COC(=O)c1ccc(Nc2nc(-c3ccc(C)cc3)nc3ccccc23)cc1`: 7% (active); `CC1CCN(S(=O)(=O)c2ccc3c(c2)N(CC(=O)NCCN(C)C)C(=O)CO3)CC1`: 76%.

For the compound `COc1ccc(-c2cc(C(=O)Nc3c(C)n(C)n(-c4ccccc4)c3=O)no2)cc1`, the survival was 73%. Then `CCN(CC)Cc1cc(C(=O)O)oc1C(C)(C)C`, with 106%; and `COc1ccccc1OC(C)C(=O)Nc1cccc(-c2nc3ccccc3s2)c1` (stereo not drawn), with 29%. With `CCCN(C(=O)CCc1nc(-c2ccc(C)cc2)no1)c1ccc(OCC)cc1`, the survival was 0% (active). Then `Cc1cc2c(cc(C(=O)OC(C(=O)NCC3CCCO3)C(C)C)n2C)o1` (stereo not drawn), with 120%; and `Nc1nc2cc3c(cc2s1)OCCO3`, with 113%.

With `COC(=O)CNC(c1ccccc1)c1cc(Br)ccc1NC(=O)c1ccccc1` (stereo not drawn), the survival was 62%.

Take `Cc1ccc(Cl)cc1-n1ncc2c(N3CCN(Cc4ccccc4)CC3)ncnc21`: the survival is 120%. Then `COc1ccc(C(=O)Nc2nc3c(s2)Cc2cc(OC)ccc2-3)cc1`, with 72%; and `O=C(CSc1nnc(-c2ccc(Cl)cc2)c(-c2ccc(Cl)cc2)n1)NC1CCCC1`, with 65%; and `COc1ccc(CCNC(=O)c2cc(-c3ccc(C)cc3)nc3n[nH]c(-c4ccc(F)cc4)c23)cc1OC`, with 136%. As for `CCN(CC)C(=O)CSc1nc2ccccc2c(=O)n1CC`, the survival was 107%. Next, `CCOC(=O)c1cnc2ccc(C(=O)OC)cc2c1Nc1ccccc1CC`: -1% (active). Then `Cc1ccc2c(c1)N(C(=O)Nc1cccc(C)c1C)CCO2`, with 89%; and `CCOc1cc(CNC(=O)CSc2n[nH]c(-c3ccccc3)n2)cc(OCC)c1OCC`, with 131%; and `CCN(CC)c1ccc(C(=O)N2CCC(c3ccncc3)CC2)cc1`, with 85%. Next, `CCOC(=O)C(CC)Sc1ncnc2sc3c(c12)CCCC3` (stereo not drawn): -3% (active); `COc1ccc(C2c3c(-c4ccccc4O)n[nH]c3C(=O)N2Cc2ccco2)cc1` (stereo not drawn): 10% (active).

As for `Cc1ccc2nc(N3CCC(C(=O)N4CCN(c5cccc(Cl)c5)CC4)CC3)[nH]c2c1`, the survival was 74%. For `C#CCNc1c2c(nc3nnnn13)CCCC2`, the survival was 104%. On to `CCN(C(=O)CSc1nc(-c2ccccc2)no1)c1ccccc1`, for which the survival was 85%. In the case of `CCOc1ccc(C(=O)Nc2cccc(C(=O)OCc3cc(=O)n4cc(C)sc4n3)c2)cc1`, the survival was 81%. On to `CCN1CCN(CCCNC(=O)c2ccc3c(c2)sc2nc(-c4ccc(OC)cc4)cn23)CC1`, for which the survival is 82%.

Take `CCC(Sc1ccc2nnc(CCNS(=O)(=O)c3ccc(OC)cc3)n2n1)C(=O)OC` (stereo not drawn): the survival was 84%.

Take `CCCNS(=O)(=O)c1ccc(OCC(=O)NCc2ccccn2)cc1`: the survival is 122%. As to `O=C(Nc1cccc(Cl)c1)c1cc(-c2ccc3c(c2)OCCO3)on1`, the survival is 122%. As to `COc1cc(OC)c(NC(=O)c2cc3c(s2)-c2ccc(Cl)cc2SC3)cc1Cl`, the survival is 96%. Next, `CC(C)C(NS(=O)(=O)c1cccc2cccnc12)C(=O)Nc1ccc(OC(F)(F)F)cc1` (stereo not drawn): 100%; `Cc1cccc(OC(C)C(=O)Nc2nonc2-c2ccc(Br)cc2)c1C` (stereo not drawn): 94%; `COc1ccc(N2CCN(Cc3nnc(-c4ccc5c(c4)OCO5)o3)CC2)cc1`: 81%. Then `Oc1ccccc1-c1nc(/C=C/c2ccc(F)cc2)nn1-c1ccccc1`, with 34%. Then `Cc1oc2ncnc(N3CCOCC3)c2c1C(=O)N1CCN(c2cccc(C(F)(F)F)c2)CC1`, with -6% (active).

For `COc1ccc(-c2nc3c4ccccc4n(CC(=O)N4CCN(c5ccccc5F)CC4)c(=O)n3n2)cc1`, the survival is 91%. In the case of `COc1cc(C2c3c(-c4c(C)cc(C)cc4O)n[nH]c3C(=O)N2Cc2ccco2)cc(OC)c1OC` (stereo not drawn), the survival is 98%.

With `Cc1cccc(CSc2nc3c(c(=O)[nH]2)CCC3)c1`, the survival was 78%.

For `Oc1c(C(c2ccccc2Cl)N2CCOCC2)sc2nc(-c3ccco3)nn12` (stereo not drawn), the survival is -2% (active). Next, `COc1ccc(C(=O)Nc2ccccc2-c2nc3ccccc3s2)cc1OC`: -6% (active); `CNC(=O)Cn1c(=O)c2cccn2c2ccc(F)cc21`: 85%. Take `CCn1ccc2cc(S(=O)(=O)N3CCC(C(=O)NCc4ccc(OC(C)C)cc4)CC3)ccc21`: the survival was 69%. Turning to `CCOc1ccc(CNC(=O)c2cc3c(=O)n(C)c4ccccc4c3s2)cc1`, the survival was 84%.

Consider `CC(C)(C)c1ccc(S(=O)(=O)Nc2ccc(O)c(Sc3nc4ccccc4s3)c2)cc1`, for which the survival is 3% (active).

`COc1ccc(C(=O)Oc2c(Sc3ccc(C)cc3)c(C)nn2C(C)(C)C)cc1OC`: the survival is 127%. Then `Cn1c(=O)c2c(-c3ccc(Cl)cc3)ccnc2n(C)c1=O`, with 68%.
